In PubChem BioAssay (EPA / NIEHS):
Activity calls are given as the source filed them. How the source made its calls: active means hit-call score of the fitted dose curve at least 0.9, where 1 is the maximum; inactive means score below 0.9.

Test: ATG_M_19_CIS: Attagene CIS-FACTORIAL HepG2 Assay for M19 Transcription Factor (Internal Marker) (AID 2282939)
Conditions: HepG2 Attagene CIS-FACTORIAL M19 internal marker reporter; actives raise or lower the signal
Method: ATG_CIS is a cell-based, multiplexed-readout assay that uses HepG2, a human liver cell line, with measurements taken at 24 hours after chemical dosing in a 24-well plate.ATG_M_19_CIS is one of 52 assay component(s) measured or calculated from the ATG_CIS assay. It is designed to make measurements of mRNA induction, a form of inducible reporter, as detected with fluorescence intensity signals by Reverse transcription polymerase chain reaction (RT-PCR) and Capillary electrophoresis technology.Data from the assay component ATG_M_19_CIS was analyzed into 1 assay endpoint. This assay endpoint, ATG_M_19_CIS, was analyzed with bidirectional fitting relative to DMSO as the negative control and baseline of activity. Using a type of inducible reporter, measures of mRNA for gain or loss-of-signal activity can be used to understand the background control at the transcription factor-level as they relate to the gene . Furthermore, this assay endpoint can be referred to as a secondary readout, because this assay has produced multiple assay endpoints where this one serves a background control function. To generalize the intended target to other relatable targets, this assay endpoint is annotated to the background measurement intended target family, where the subfamily is internal marker.
Human liver HepG2 cells are transiently transfected with multiple reporter transcription units (MRTUs) in 6-well plates using FuGene 6 reagent (Roche; 3 ml FuGene/1 mg DNA). The MRTU constructs are regulated by a cis-regulating element (promoter). […] A major difference between the CIS and TRANS system is that in CIS activities of endogenous TFs are measured, whereas the TRANS assay evaluates changes in activities of exogenous, chimeric NR-Gal4 proteins. […] At the end of 24 hour incubation, total RNA was isolated using TriZol reagent (Invitrogen). The isolated RNA is then reverse-transcribed using oligo(dT) primer and Mo-MLV reverse transcriptase (Invitrogen) with DNAse I (Ambion) treatment for 30 min. The one-tenth of the produced cDNA was amplified by PCR using Taq DNA polymerase (Invitrogen) and two reporter sequence-specific primers. The PCR products were fluorescently labeled by primer extension with 6-arboxyfluorescein (6-FAM) 5'-labeled reporter sequence-specific primer (2 min at 95 C, 20 s at 68 C and 10 min at 72 C) and these products were digested with 5U of HpaI (New England Biolabs) for 2h at 37 C. The fragments were purified using Qiaquick PCR columns (Qiagen), analyzed on an ABI 3130xL genetic analyzer (Applied Biosystems) with peak positions identified by using a set of X-rhodamine (ROX)-labeled MapMarker1000 molecular weight standards (BioVentures). The raw capillary electrophoresis data was processed using Attagraph software (Attagene).

Q: For `OC(Cc1ccccc1Cl)(Cn1cncn1)C1(Cl)CC1` (stereo not given), which outcome is on record?
A: inactive

Q: With `O=c1nc(O)n(Cl)c(=O)n1Cl` as the compound, how does the outcome read?
A: inactive

Q: Which outcome does the source give for `CS(=O)(=O)c1ccc(C(=O)C2C(=O)CCCC2=O)c(Cl)c1COCC(F)(F)F` here?
A: inactive

Q: For `O=C(NC(=O)c1c(F)cccc1F)Nc1cc(Cl)c(Oc2ncc(C(F)(F)F)cc2Cl)c(Cl)c1`, which outcome is on record?
A: inactive

Q: Which outcome does the source give for `O=NN1CCOCC1` here?
A: inactive

Q: Which outcome does the source give for `CC(C)O.CC(C)O.OCCN(CCO)CCO.OCCN(CCO)CCO.[Ti]` here?
A: inactive

Q: Which outcome does the source give for `Nc1cccnc1` here?
A: inactive

Q: Which outcome does the source give for `c1ccc2c(c1)Oc1ccccc1O2` here?
A: inactive

Q: Which outcome does the source give for `CC[N+](CC)(CC)CC` here?
A: inactive

Q: Which outcome does the source give for `O=[N+]([O-])c1ccccc1O` here?
A: inactive

Q: For `Oc1c(Br)cc(Br)cc1Br`, which outcome is on record?
A: inactive

Q: Which AC50 does the source give for `CCCCCCCCCCCCCCC(Br)C(=O)O` (stereo not given) here?
A: 183 µM (active)

Q: With `O=C1c2ccccc2C(=O)C1C(=O)C(c1ccccc1)c1ccc(Cl)cc1` (stereo not given) as the compound, how does the AC50 read?
A: 33.4 µM (active)

Q: For `NNCCO`, which outcome is on record?
A: inactive

Q: Which outcome does the source give for `CN(N=O)c1ccc([N+](=O)[O-])cc1` here?
A: inactive

Q: For `[Cl][Sn]([c]1ccccc1)([c]1ccccc1)[c]1ccccc1`, which outcome is on record?
A: inactive

Q: For `C=CCN=C=S`, which outcome is on record?
A: inactive

Q: With `N#CCCC(Br)(C#N)CBr` (stereo not given) as the compound, how does the outcome read?
A: inactive

Q: For `N#CS`, which outcome is on record?
A: inactive

Q: With `ClCCN1CCOCC1` as the compound, how does the outcome read?
A: inactive

Q: For `O=[N+]([O-])c1ccc(Nc2ccccc2)cc1`, which outcome is on record?
A: inactive

Q: Which outcome does the source give for `Cc1cccc(C)c1NC(=O)CN1CCCC1=O` here?
A: inactive

Q: With `Nc1ccc(Br)cc1` as the compound, how does the outcome read?
A: inactive

Q: With `CC1(C)[C@H](C(=O)O[C@H](C#N)c2cccc(Oc3ccccc3)c2)[C@@H]1/C=C(\Cl)C(F)(F)F` as the compound, how does the outcome read?
A: inactive

Q: Which outcome does the source give for `CCCSP(=S)(OCC)Oc1ccc(Cl)cc1Cl` (stereo not given) here?
A: inactive

Q: Which outcome does the source give for `CC(C=O)Cc1ccc2c(c1)OCO2` (stereo not given) here?
A: inactive

Q: With `CC(C)N(C(=O)CCl)c1ccccc1` as the compound, how does the outcome read?
A: inactive

Q: With `CCOC(=O)OC1=C(c2cc(C)ccc2C)C(=O)NC12CCC(OC)CC2` (stereo not given) as the compound, how does the outcome read?
A: inactive

Q: Which outcome does the source give for `CC(C)[C@@H](Nc1ccc(C(F)(F)F)cc1Cl)C(=O)OC(C#N)c1cccc(Oc2ccccc2)c1` (stereo not given in full) here?
A: inactive

Q: For `OCC(c1ccc(Cl)cc1)c1ccc(Cl)cc1`, which AC50 is on record?
A: 48.5 µM (active)

Q: With `Cc1c([N+](=O)[O-])c(C)c([N+](=O)[O-])c(C(C)(C)C)c1[N+](=O)[O-]` as the compound, how does the outcome read?
A: inactive

Q: With `O=NN1CCCCCCC1` as the compound, how does the outcome read?
A: inactive

Q: With `Cc1cc(Cl)ccc1OCCCC(=O)O` as the compound, how does the outcome read?
A: inactive

Q: With `O=NN1CCCCCC1` as the compound, how does the outcome read?
A: inactive

Q: For `Nc1c(Oc2ccccc2)cc(O)c2c1C(=O)c1ccccc1C2=O`, which outcome is on record?
A: inactive

Q: Which outcome does the source give for `O=S(=O)(C(Cl)(Cl)Cl)C(Cl)(Cl)Cl` here?
A: inactive

Q: With `O=C(NC(=O)c1c(F)cccc1F)Nc1cc(Cl)c(F)c(Cl)c1F` as the compound, how does the outcome read?
A: inactive

Q: With `[F][Sn]([c]1ccccc1)([c]1ccccc1)[c]1ccccc1` as the compound, how does the outcome read?
A: inactive

Q: For `CCCCCCCCCCCCc1cccc(S(=O)(=O)O)c1`, which outcome is on record?
A: inactive

Q: With `COc1ccc([N+](=O)[O-])cc1O` as the compound, how does the outcome read?
A: inactive
